Reference: PubChem BioAssay (NCI)
About 83,000 compounds went through this panel and 20% of them were active in at least one assay; those are over-represented in the sample as a whole.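 How to read the values: 0–100, growth inhibition (40 = 60% inhibited); 0, no net growth; -100 to 0, cell death (-40 = 40% of starting cells died; -100 = all dead).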 Calls of active or inactive are those of the source. The calls were made as follows: active = growth percent below 10; inactive = the rest.

System: MDA-MB-468 breast
Experiment: NCI-60 one-dose screen, 48 h (100 = growth as untreated, 0 = no growth, -100 = all killed)
Conditions: 10 µM unless noted

| Compound | growth |
| --- | --- |
| COC(=O)[C@H](CC(C)C)NC(=O)NC(=O)NC(=O)CI | 75.9% (inactive) |
| O=C(Oc1c(Cl)c(Cl)c(Cl)c(Cl)c1Cl)C1CCCN1C(=O)OCc1ccccc1 (stereo not given) | 11.9% (inactive) |
| N#Cc1c(-c2ccc(Br)cc2)cc(-c2c[nH]c3ccccc23)nc1N | 7.56% (active) |
| O=C1c2ccccc2C(=O)c2c1ccc(C(Br)Br)c2[N+](=O)[O-] | -66.5% (active) |
| Cc1cc(-c2ccccc2)cc(C)n1 | 103% (inactive) |
| CC1(C)[C@@H](O[C@@H]2OC[C@@H](O[C@@H]3O[C@H](CO)[C@@H](O)[C@H](O)[C@H]3O[C@@H]3OC[C@@H](O)[C@H](O)[C@H]3O)[C@H](O)[C@H]2O[C@@H]2O[C@H](CO)[C@@H](O)[C@H](O)[C@H]2O)CC[C@]2(C)[C@H]3CC[C@]45OC[C@@]6(CC[C@](C)(C=O)C[C@H]64)[C@H](O)C[C@@]5(C)[C@]3(C)CC[C@@H]12 | -71.2% (active) |
| COC(=O)c1ccc2oc(NC(=O)c3ccc(N4CCOCC4)c([N+](=O)[O-])c3)nc2c1 | 113% (inactive) |
| N#C/C(=C/C=C/c1ccccc1)S(=O)c1ccccc1 (stereo not given) | -56% (active) |
| O=C(Nc1cccc(F)c1)c1cc(=O)[nH]c2cc(Br)ccc12 | 55.3% (inactive) |
| COc1cccc(C2C3=C(COC3=O)N(CCO)c3cc4c(cc32)OCO4)c1 (stereo not given) | -36.3% (active) |
| NC(=O)Nc1ccc2ncnc(Nc3ccc(Cl)cc3)c2c1 | -7.15% (active) |
| COc1ccc(NC(=S)N/N=C/c2ccccc2SSCCC(=O)OC[C@H]2O[C@H](O)[C@H](O)[C@@H](O)[C@@H]2O)cc1 | -8.32% (active) |
| N#C/C(=C\c1ccc(Br)cc1)n1nnc2ccc(F)cc21 | -9.09% (active) |
| ClCC(Cl)[C@@H]1CC2C=CC1C2 (stereo not given in full) | 96% (inactive) |
| CN1CCN(c2ccc3nc(-c4cc(C(C)(C)C)c(O)c(C(C)(C)C)c4)[nH]c3c2)CC1 | 65.4% (inactive) |
| O=C(Nc1ccccn1)[C@H](O)[C@@H](O)C(=O)N1CCOCC1 | 119% (inactive) |
| COc1cc([C@@H]2c3cc4c(cc3[C@H](SC(=N)N)[C@H]3COC(=O)[C@H]23)OCO4)cc(OC)c1OC | -4.2% (active) |
| C#CCOc1ccc2ncnc(Nc3cccc(NC(=O)C=C)c3)c2c1 | 41.6% (inactive) |
| O=C(OC(OC(=O)c1cc(Cl)cc(Cl)c1)c1cccc2ccccc12)c1ccccc1 (stereo not given) | 111% (inactive) |
| COc1ccc(CNc2c3ccccc3nc3ccc(OC)cc23)cc1 | -14.7% (active) |

| Compound | growth |
| --- | --- |
| O=C1/C(=C/c2ccc(C(F)(F)F)cc2)COc2ccc(O)c(O)c21 | -36.8% (active) |
| COc1ccc(C2CC(c3cc(OC)c(OC)c(OC)c3)=NN2)cc1 (stereo not given) | 66.6% (inactive) |
| O=C1OCC2=C1C(c1ccccc1)c1cc3c(cc1N2CCO)OCO3 (stereo not given) | 9.26% (active) |
| CC(C)CCSC1=CC(=O)c2ccccc2C1=O | -84.1% (active) |
| COc1cccc(N2CCN(c3ncnc4c3[nH]c3ccc(F)cc34)C[C@@H]2C)c1 | -12.5% (active) |
| COc1ccc(CN2C(=O)/C(=C/c3nc(CO)cs3)SC2=S)cc1 | 31.7% (inactive) |
| COc1cc(-c2cc(-c3ccc(Nc4ncnc5cc(Cl)ccc45)cc3)nc(N3CCN(C)CC3)n2)cc(OC)c1OC | 105% (inactive) |
| N#CC1C=CN(CC(N)=O)c2ccc3cccnc3c21 (stereo not given) | 96.2% (inactive) |
| CC(=O)c1cc(C(=O)c2ccc3c(c2)Sc2ccccc2N3)c2cc(C)ccn12 | -3.41% (active) |
| COc1ccc(OC)c(/C=C/[C@H]2O[C@@H](C)[C@H](O)[C@@H]2O)c1 | 114% (inactive) |
| COC1CC(OC(=O)c2ccc([N+](=O)[O-])cc2)C(COC(=O)c2ccc([N+](=O)[O-])cc2)O1 (stereo not given) | 93.6% (inactive) |
| COc1ccc(OC)c(/C=C2\Oc3cc(O)ccc3C2=O)c1 | 102% (inactive) |
| Oc1ccc(CSc2nnc(-c3cnccn3)o2)c2cccnc12 | 7.59% (active) |
| O=C1C=CC(=O)N1CCCCCCCCCCN1C(=O)C=CC1=O | 70.9% (inactive) |
| O=C1CCCCCCCCC(O)C(O)CCCC(c2cccs2)O1 (stereo not given) | 95.5% (inactive) |
| Cc1nc2sc(C(=O)Nc3cccc(Br)c3)c(N)c2cc1C(=O)c1ccc(C(F)(F)F)cc1 | 90.6% (inactive) |
| Cc1ccc2c(c1)Sc1c(ccc3ccccc13)N2 | 86.6% (inactive) |
| COc1c(N2CC3CCCN(C(C)=O)C3C2)c(F)cc2c(=O)c(C(=O)N[C@H]3C(O)[C@@H](O)C(CO)O[C@H]3O)cn(C3CC3)c12 (stereo not given in full) | 98% (inactive) |
| O=C(Nc1cccc(-n2cc(-c3ccncc3)c(-c3cc(O)cc(Cl)c3)n2)c1)c1ccc(N2CCOCC2)c(C(F)(F)F)c1 | 26% (inactive) |
| CO[C@@H](C)Cn1c(=O)n(C)c2cnc3ccc(-c4cncc(C(C)(C)O)c4)cc3c21 | -45.9% (active) |
